Reference: PubChem BioAssay (EPA / NIEHS)
Results filed as inconclusive are left out. Calls of active or inactive are those of the source. How the source made its calls, unless noted: active means hit-call score of the fitted dose curve at least 0.9, where 1 is the maximum; inconclusive means response in the unintended direction; inactive means score below 0.9.

How the values were obtained:
[1] = ATG_TAL_CIS: Attagene CIS-FACTORIAL HepG2 Assay for human TAL Basal Promoter (AID 2282966; active means hit-call score of the fitted dose curve at least 0.9, where 1 is the maximum; inactive means score below 0.9;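 further: background control endpoint measuring basal TAL promoter reporter mRNA not a specific factor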); details: HepG2 Attagene cis-factorial TAL promoter reporter; actives raise or lower the signal
Outline: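 In this cell-based multiplex, HepG2 liver cells bearing cis-promoter reporter constructs are dosed for 24 hours. Total RNA is reverse-transcribed and amplified, labelled fragments are sized by capillary electrophoresis, and signal changes are fitted bidirectionally versus DMSO.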

[2] = ATG_TGFb_CIS: Attagene CIS-FACTORIAL HepG2 Assay for human Transforming Growth Factor (TGF) (AID 2282967; active means hit-call score of the fitted dose curve at least 0.9, where 1 is the maximum; inactive means score below 0.9); details: HepG2 Attagene CIS TGFb reporter, mRNA transcription; actives raise or lower the signal
Outline: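 Bidirectional fitting relative to DMSO gave the endpoint. Underlying data: reporter mRNA from HepG2 cells carrying transiently transfected cis-regulated reporter constructs, harvested 24 h after dosing and analyzed by RT-PCR and capillary electrophoresis.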

[3] = ATG_VDRE_CIS: Attagene CIS-FACTORIAL HepG2 Assay for human Vitamin D Receptor Element (VDRE) (AID 2282968; active means hit-call score of the fitted dose curve at least 0.9, where 1 is the maximum; inactive means score below 0.9); details: HepG2 VDRE cis-reporter transcription, actives raise or lower the signal
Outline: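 In transiently transfected HepG2 liver cells, gain or loss of reporter mRNA after 24 h exposure is scored relative to DMSO, using fluorescence detection by capillary electrophoresis of RT-PCR products.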

[4] = molecular target: Nuclear receptor subfamily 1 group I member 3 (Homo sapiens) (UniProt Q14994); assay: ATG_CAR_TRANS: Attagene TRANS-FACTORIAL HepG2 Assay for human Constitutive Androstane Receptor (CAR) (AID 2282969); details: HepG2 Attagene TRANS-FACTORIAL CAR reporter;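 further: activators raise reporter mRNA above DMSO so AC50 marks induction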
Sequence of Nuclear receptor subfamily 1 group I member 3 (Homo sapiens) (Q14994 whole entry, looked up, the tested form may be a part): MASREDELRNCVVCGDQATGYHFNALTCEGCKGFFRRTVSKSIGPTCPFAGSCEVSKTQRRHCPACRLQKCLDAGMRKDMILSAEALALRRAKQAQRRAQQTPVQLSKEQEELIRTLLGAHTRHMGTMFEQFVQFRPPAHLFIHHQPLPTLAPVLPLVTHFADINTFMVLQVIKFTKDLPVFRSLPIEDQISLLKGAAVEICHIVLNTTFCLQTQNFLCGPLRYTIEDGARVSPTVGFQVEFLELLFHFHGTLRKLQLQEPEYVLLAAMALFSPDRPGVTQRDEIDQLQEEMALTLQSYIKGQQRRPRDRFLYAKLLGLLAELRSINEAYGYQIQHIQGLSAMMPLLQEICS
Outline: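 Readout is reporter mRNA induction, quantified by fluorescent primer extension and capillary electrophoresis after RT-PCR. Cells were HepG2 transiently carrying chimeric NR-Gal4 constructs with GAL4-UAS reporters, treated for 24 h; activity scored upward from DMSO.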

[5] = molecular target: X-box-binding protein 1 (Homo sapiens) (UniProt P17861); assay: ATG_Xbp1_CIS: Attagene CIS-FACTORIAL HepG2 Assay for human X-box Binding Protein 1 (XBP1) (AID 2282972; active means hit-call score of the fitted dose curve at least 0.9, where 1 is the maximum; inactive means score below 0.9); details: HepG2 XBP1 cis-element reporter, Attagene multiplex; actives raise or lower the signal
Sequence of X-box-binding protein 1 (Homo sapiens) (P17861 whole entry, looked up, the tested form may be a part): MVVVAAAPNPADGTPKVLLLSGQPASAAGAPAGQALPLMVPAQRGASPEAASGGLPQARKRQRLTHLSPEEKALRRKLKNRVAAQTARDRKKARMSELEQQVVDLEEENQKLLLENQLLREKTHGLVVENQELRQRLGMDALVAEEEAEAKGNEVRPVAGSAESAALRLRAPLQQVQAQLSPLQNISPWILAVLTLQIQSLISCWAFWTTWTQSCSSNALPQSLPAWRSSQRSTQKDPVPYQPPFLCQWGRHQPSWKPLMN
Outline: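 Fluorescence-labelled cDNA fragments from reporter transcripts, separated by capillary electrophoresis, give the signal. Source: HepG2 cells transfected with promoter-driven reporter units, harvested 24 h post-dose. DMSO served as reference for bidirectional curve fitting.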

[6] = ATG_M_19_TRANS: Attagene TRANS-FACTORIAL HepG2 Assay for M19 Transcription Factor (Internal Marker) (AID 2282974); details: HepG2 Attagene TRANS-FACTORIAL M19 internal marker reporter
Outline: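 HepG2 transiently transfected with GAL4-UAS multiplex reporter constructs, exposed 24 h; reporter RNA quantified by RT-PCR, 6-FAM labeling, HpaI digestion and capillary electrophoresis; internal background marker fitted upward versus DMSO.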

[7] = molecular target: Oxysterols receptor LXR-alpha (Homo sapiens) (UniProt Q13133); assay: ATG_LXRa_TRANS: Attagene TRANS-FACTORIAL HepG2 Assay for human Liver X Receptor alpha (LXRa) (AID 2282980); details: HepG2 Attagene TRANS reporter, LXRa transactivation
Sequence of Oxysterols receptor LXR-alpha (Homo sapiens) (Q13133 whole entry, looked up, the tested form may be a part): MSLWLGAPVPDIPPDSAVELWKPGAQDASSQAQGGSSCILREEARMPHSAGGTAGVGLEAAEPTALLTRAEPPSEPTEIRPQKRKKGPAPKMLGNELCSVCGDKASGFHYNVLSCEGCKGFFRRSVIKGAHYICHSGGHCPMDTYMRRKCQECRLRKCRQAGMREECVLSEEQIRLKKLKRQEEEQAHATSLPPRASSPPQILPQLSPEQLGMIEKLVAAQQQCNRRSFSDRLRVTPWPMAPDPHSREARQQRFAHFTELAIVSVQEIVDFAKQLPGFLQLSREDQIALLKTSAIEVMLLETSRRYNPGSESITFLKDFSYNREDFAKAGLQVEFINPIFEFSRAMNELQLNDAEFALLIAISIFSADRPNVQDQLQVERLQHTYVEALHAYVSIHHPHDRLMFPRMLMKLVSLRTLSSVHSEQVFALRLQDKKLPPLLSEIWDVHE
Outline: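 Read-out: reporter transcript levels by RT-PCR plus capillary electrophoresis, fluorescence intensity. Transiently transfected HepG2, exogenous NR-GAL4 chimera, GAL4-UAS reporters; 24 h compound exposure. Activity = increase over DMSO negative control.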

[8] = molecular target: Transcriptional activator Myb (Homo sapiens) (UniProt P10242); assay: ATG_Myb_CIS: Attagene CIS-FACTORIAL HepG2 Assay for human Myeloblastosis (Myb) Proto-Oncogene Transcription Factor (AID 2282986; active means hit-call score of the fitted dose curve at least 0.9, where 1 is the maximum; inactive means score below 0.9); details: HepG2 Attagene CIS-FACTORIAL Myb reporter transcription; actives raise or lower the signal
Sequence of Transcriptional activator Myb (Homo sapiens) (P10242 whole entry, looked up): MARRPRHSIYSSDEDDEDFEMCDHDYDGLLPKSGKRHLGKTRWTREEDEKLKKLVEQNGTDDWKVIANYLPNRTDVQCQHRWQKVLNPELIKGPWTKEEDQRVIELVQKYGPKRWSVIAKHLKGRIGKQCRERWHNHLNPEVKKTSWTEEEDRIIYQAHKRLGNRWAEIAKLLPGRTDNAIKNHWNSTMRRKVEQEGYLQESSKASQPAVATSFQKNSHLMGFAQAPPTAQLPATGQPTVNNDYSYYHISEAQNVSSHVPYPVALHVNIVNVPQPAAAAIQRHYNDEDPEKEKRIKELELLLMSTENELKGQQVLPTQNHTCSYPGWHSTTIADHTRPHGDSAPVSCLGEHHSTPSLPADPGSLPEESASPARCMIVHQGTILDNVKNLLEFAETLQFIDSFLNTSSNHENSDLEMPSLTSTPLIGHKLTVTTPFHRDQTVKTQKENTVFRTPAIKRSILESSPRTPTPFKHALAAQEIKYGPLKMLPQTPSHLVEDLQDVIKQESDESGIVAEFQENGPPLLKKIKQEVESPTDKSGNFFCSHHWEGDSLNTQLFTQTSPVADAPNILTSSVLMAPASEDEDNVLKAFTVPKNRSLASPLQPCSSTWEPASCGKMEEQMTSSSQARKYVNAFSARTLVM
Outline: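 Transiently transfected HepG2 cells carrying a multiplexed cis-promoter reporter set report endogenous Myb activity after 24 h compound exposure. Reporter mRNA is read by RT-PCR with capillary electrophoresis of fluorescent products, fitted bidirectionally against DMSO.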

[9] = molecular target: Nuclear respiratory factor 1 (Homo sapiens) (UniProt Q16656); assay: ATG_NRF1_CIS: Attagene CIS-FACTORIAL HepG2 Assay for human Nuclear Respiratory Factor 1 (NRF1) Orphan Gene (AID 2282987; active means hit-call score of the fitted dose curve at least 0.9, where 1 is the maximum; inactive means score below 0.9); details: HepG2 NRF1 cis-element reporter, Attagene multiplex; actives raise or lower the signal
Sequence of Nuclear respiratory factor 1 (Homo sapiens) (Q16656 whole entry, looked up): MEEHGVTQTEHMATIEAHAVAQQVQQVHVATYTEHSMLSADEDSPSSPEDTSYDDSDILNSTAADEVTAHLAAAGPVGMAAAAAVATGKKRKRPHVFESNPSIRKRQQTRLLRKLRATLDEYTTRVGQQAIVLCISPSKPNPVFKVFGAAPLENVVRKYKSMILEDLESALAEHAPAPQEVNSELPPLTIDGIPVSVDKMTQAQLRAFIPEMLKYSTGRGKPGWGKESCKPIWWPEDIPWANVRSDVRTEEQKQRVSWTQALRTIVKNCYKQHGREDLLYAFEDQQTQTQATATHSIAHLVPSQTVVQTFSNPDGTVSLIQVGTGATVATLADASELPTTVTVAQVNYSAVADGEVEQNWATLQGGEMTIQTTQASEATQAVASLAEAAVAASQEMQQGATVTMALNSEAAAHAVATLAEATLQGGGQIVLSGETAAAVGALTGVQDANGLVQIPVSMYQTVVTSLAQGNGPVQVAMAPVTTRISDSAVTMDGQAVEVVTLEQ
Outline: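 HepG2 cells transiently transfected with multiple cis-regulated reporter units, exposed 24 h. Reporter mRNAs measured by RT-PCR, fluorescent labelling, HpaI digestion and capillary electrophoresis; bidirectional fitting against DMSO.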

[10] = molecular target: Estrogen-related receptor gamma (Homo sapiens) (UniProt P62508); assay: ATG_ERRg_TRANS: Attagene TRANS-FACTORIAL HepG2 Assay for human Estrogen-Related Receptor gamma (ERRg) (AID 2282977); details: HepG2 Attagene TRANS reporter, ERRg transactivation;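 further: hits increase reporter signal over DMSO so potencies reflect activators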
Outline: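 Transient HepG2 transfectants, 24 h compound exposure, GAL4-UAS reporter mRNA by RT-PCR/6-FAM labelling/capillary electrophoresis; positive direction vs DMSO.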

[11] = molecular target: Glucocorticoid receptor (Homo sapiens) (UniProt P04150); assay: ATG_GR_TRANS: Attagene TRANS-FACTORIAL HepG2 Assay for human Glucocorticoid Receptor (GR) (AID 2282978); details: HepG2 Attagene TRANS GR reporter, mRNA transcription;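 further: activators score as hits since higher reporter transcript over DMSO is fitted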
Sequence of Glucocorticoid receptor (Homo sapiens) (P04150 whole entry, looked up, the tested form may be a part): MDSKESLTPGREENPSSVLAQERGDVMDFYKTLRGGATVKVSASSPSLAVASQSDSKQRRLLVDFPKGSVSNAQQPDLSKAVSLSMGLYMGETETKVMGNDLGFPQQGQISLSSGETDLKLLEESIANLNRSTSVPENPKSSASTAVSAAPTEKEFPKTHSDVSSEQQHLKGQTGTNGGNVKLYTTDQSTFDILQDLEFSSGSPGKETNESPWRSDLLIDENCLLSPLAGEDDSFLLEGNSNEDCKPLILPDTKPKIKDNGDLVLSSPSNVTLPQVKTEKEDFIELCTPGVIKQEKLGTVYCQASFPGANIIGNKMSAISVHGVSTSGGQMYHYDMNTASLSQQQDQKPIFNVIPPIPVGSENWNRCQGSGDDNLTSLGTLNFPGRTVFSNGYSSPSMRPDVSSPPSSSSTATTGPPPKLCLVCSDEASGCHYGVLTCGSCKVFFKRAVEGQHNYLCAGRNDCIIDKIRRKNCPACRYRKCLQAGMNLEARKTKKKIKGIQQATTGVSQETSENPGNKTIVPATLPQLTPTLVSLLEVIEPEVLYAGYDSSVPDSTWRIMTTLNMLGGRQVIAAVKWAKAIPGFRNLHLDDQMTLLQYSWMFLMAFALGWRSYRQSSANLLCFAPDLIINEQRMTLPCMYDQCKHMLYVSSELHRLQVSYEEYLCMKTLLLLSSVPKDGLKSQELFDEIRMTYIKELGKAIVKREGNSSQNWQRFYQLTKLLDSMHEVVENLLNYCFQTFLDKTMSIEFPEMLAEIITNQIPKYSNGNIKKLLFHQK
Outline: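 HepG2 cells transiently transfected with GAL4-UAS reporter units and exogenous GR-Gal4 chimera, dosed 24 h. Reporter mRNA by RT-PCR, FAM labeling, HpaI digest and capillary electrophoresis; gain-of-signal fit versus DMSO.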

[12] = molecular target: Bile acid receptor (Homo sapiens) (UniProt Q96RI1); assay: ATG_FXR_TRANS: Attagene TRANS-FACTORIAL HepG2 Assay for Farnesoid X Receptor (FXR) (AID 2282979); details: HepG2 Attagene TRANS FXR-GAL4 reporter transcription;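 further: hits raise reporter mRNA above DMSO so AC50 marks FXR activation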
Sequence of Bile acid receptor (Homo sapiens) (Q96RI1 whole entry, looked up, the tested form may be a part): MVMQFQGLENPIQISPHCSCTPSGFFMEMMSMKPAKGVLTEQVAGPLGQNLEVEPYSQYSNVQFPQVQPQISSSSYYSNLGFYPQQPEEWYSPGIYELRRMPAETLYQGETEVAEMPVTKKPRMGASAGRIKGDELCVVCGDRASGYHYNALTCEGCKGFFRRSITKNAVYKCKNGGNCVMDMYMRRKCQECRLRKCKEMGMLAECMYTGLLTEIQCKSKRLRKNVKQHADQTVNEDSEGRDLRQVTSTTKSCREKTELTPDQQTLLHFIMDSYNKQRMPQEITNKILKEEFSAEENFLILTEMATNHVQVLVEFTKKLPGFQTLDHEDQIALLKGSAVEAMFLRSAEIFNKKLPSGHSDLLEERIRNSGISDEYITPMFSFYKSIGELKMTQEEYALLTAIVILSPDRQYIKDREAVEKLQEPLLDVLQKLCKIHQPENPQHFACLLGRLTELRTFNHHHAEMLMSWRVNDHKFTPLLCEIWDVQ
Outline: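 Read-out: fluorescent reporter transcripts quantified by capillary electrophoresis after RT-PCR of total RNA. Source cells were HepG2 transiently carrying chimeric NR-GAL4 plus GAL4-UAS reporter units, dosed 24 h. Activity fitted upward relative to DMSO baseline.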

[13] = molecular target: Oxysterols receptor LXR-beta (Homo sapiens) (UniProt P55055); assay: ATG_LXRb_TRANS: Attagene TRANS-FACTORIAL HepG2 Assay for human Liver X Receptor beta (LXRb) (AID 2282981); details: HepG2 Attagene TRANS GAL4-LXRb reporter, mRNA
Sequence of Oxysterols receptor LXR-beta (Homo sapiens) (P55055 whole entry, looked up, the tested form may be a part): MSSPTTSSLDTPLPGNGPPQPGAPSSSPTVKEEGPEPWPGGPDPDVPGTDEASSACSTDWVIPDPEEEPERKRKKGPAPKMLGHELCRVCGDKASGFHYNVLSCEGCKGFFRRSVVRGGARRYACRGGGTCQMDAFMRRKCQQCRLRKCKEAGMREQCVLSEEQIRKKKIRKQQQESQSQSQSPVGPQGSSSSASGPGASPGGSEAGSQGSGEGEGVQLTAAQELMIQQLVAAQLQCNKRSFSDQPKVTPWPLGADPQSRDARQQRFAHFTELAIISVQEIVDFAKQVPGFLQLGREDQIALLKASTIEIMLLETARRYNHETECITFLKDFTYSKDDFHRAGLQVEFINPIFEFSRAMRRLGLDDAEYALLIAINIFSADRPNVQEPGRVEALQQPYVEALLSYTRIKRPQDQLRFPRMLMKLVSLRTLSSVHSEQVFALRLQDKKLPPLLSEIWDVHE
Outline: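 Cells: HepG2, transiently transfected with GAL4-UAS reporter units plus LXRb-Gal4 fusion. Treatment: 24 h. Detection: reporter mRNA by RT-PCR, 6-FAM labelling, HpaI digestion, capillary electrophoresis.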

[14] = ATG_M_32_TRANS: Attagene TRANS-FACTORIAL HepG2 Assay for M32 Transcription Factor (Internal Marker) (AID 2282984); details: HepG2 Attagene TRANS M32 internal marker reporter;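 further: transcript level of a background control reporter unit measured by RT-PCR and capillary electrophoresis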
Outline: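 Using transiently transfected HepG2 cells exposed to test chemicals for 24 h, reporter transcripts are converted to labelled cDNA fragments and quantified by capillary electrophoresis. DMSO defines the activity baseline.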

[15] = ATG_GAL4_TRANS: Attagene TRANS-FACTORIAL HepG2 Assay for GAL4 (Internal Marker) (AID 2282976); details: HepG2 Attagene TRANS GAL4 internal marker reporter
Outline: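 RT-PCR/capillary electrophoresis readout of reporter mRNA. HepG2, transient MRTU transfection (GAL4-UAS reporters), 24 h compound exposure. Background-control endpoint, positive direction vs DMSO baseline.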

[16] = ATG_M_06_TRANS: Attagene TRANS-FACTORIAL HepG2 Assay for M06 Transcription Factor (Internal Marker) (AID 2282983); details: HepG2 Attagene TRANS M06 internal marker reporter
Outline: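 After a 24 h chemical treatment of transfected HepG2, RNA underwent DNase I treatment, reverse transcription and reporter-specific PCR; labelled, HpaI-digested products were sized by capillary electrophoresis. Signal increase relative to DMSO defined activity.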

[17] = molecular target: Hepatocyte nuclear factor 4-alpha (Homo sapiens) (UniProt P41235); assay: ATG_HNF4a_TRANS: Attagene TRANS-FACTORIAL HepG2 Assay for human Hepatocyte Nuclear Factor 4 alpha (HNF4a) (AID 2282982); details: HepG2 HNF4a transactivation reporter, mRNA readout
Sequence of Hepatocyte nuclear factor 4-alpha (Homo sapiens) (P41235 whole entry, looked up): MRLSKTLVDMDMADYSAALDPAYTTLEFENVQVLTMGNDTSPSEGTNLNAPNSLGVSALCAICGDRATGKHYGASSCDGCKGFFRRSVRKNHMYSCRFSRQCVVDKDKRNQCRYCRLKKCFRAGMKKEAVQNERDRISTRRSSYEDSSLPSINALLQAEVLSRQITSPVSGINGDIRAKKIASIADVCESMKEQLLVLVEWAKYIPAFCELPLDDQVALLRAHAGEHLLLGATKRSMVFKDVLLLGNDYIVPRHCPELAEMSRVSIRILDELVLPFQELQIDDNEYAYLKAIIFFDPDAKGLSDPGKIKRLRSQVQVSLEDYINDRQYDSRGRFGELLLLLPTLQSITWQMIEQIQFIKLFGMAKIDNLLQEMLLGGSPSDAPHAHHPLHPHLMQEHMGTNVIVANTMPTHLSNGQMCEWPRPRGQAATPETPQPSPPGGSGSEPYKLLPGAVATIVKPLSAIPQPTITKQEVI
Outline: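 Transfected HepG2 reporter cells are dosed for 24 h; reporter RNA is reverse-transcribed, amplified, fluorescently labelled and HpaI-digested before CE sizing. Positive-direction fit against DMSO.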

[18] = molecular target: Nuclear receptor subfamily 4 group A member 2 (Homo sapiens) (UniProt P43354); assay: ATG_NURR1_TRANS: Attagene TRANS-FACTORIAL HepG2 Assay for human Nuclear Receptor Related Protein 1 (NURR1) (AID 2282985); details: HepG2 Attagene TRANS reporter, mRNA readout
Sequence of Nuclear receptor subfamily 4 group A member 2 (Homo sapiens) (P43354 whole entry, looked up): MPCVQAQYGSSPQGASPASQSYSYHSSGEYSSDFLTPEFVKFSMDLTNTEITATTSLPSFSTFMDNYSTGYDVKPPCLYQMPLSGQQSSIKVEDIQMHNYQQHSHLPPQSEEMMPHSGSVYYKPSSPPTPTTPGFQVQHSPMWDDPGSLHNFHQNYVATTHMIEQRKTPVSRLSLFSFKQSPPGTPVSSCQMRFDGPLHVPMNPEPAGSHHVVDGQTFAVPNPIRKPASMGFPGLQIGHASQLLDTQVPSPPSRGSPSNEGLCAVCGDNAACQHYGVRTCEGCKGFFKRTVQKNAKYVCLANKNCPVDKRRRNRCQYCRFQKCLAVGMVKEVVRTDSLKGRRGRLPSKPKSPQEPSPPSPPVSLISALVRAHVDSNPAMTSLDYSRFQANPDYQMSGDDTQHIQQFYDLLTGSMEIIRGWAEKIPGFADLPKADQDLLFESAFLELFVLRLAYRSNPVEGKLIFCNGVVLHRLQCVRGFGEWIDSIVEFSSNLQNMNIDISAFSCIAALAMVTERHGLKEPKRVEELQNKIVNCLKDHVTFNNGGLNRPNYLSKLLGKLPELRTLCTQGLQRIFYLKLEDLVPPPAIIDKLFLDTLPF
Outline: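 Cells: HepG2, transiently transfected. Exposure: 24 h. Detection: fluorescence of labelled RT-PCR products separated by capillary electrophoresis; upward fit versus DMSO.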

Measured: outcome

CC(C)=CCC[C@](C)(O)[C@@H]1CC=C(C)CC1
inactive: [1] | [2] | [3] | [4] | [5] | [6] | [7] | [8] | [9]

CCCC(C)C=O (stereo not drawn)
not listed: [7] | [15] | [16] | [17] | [18]
inactive: all other assays above

CC1(C)OC[C@@H]2O[C@@]3(C(=O)O)OC(C)(C)O[C@H]3[C@@H]2O1
inactive: [1] | [2] | [3] | [4] | [5] | [6] | [15] | [16] | [8] | [9]

CC(CC(C)(C)C)CC(C)(C)CC(C)(C)C (stereo not drawn)
not listed: [6] | [7] | [10] | [15]
inactive: all other assays above

C[Si](O[Si](C)(C)C)O[Si](C)(C)C
not listed: [10] | [12] | [15] | [16] | [17]
inactive: all other assays above

CCCCCCCCCCCCCCCC(=O)O
not listed: [6] | [7] | [10] | [11] | [12] | [13] | [17]
inactive: all other assays above

CCCCC/C=C/C=C/C=O
not listed: [6] | [7] | [10] | [13] | [17]
inactive: all other assays above

CO[Si](CCCn1c(=O)n(CCC[Si](OC)(OC)OC)c(=O)n(CCC[Si](OC)(OC)OC)c1=O)(OC)OC
not listed: [7] | [10] | [11] | [12] | [13] | [18]
inactive: all other assays above

OCC(CO)(CO)COCC(CO)(CO)CO
not listed: [6] | [10] | [11] | [12] | [13] | [18]
inactive: all other assays above

CC(CCO)CCCC(C)(C)O (stereo not drawn)
not listed: [10] | [12] | [17] | [18]
inactive: all other assays above

CN(C)c1ccc(O)c2c1C[C@H]1C[C@H]3[C@H](N(C)C)C(=O)C(C(N)=O)=C(O)[C@@]3(O)C(=O)C1=C2O
not listed: [7] | [10] | [12] | [14] | [16] | [17]
inactive: all other assays above
